# Test results as given in ChEMBL document CHEMBL1157539, “Thousands of chemical starting points for antimalarial lead identification” (Nature, 2010).
# Tested on: HepG2
# Assay: GSK_TCMDC: Percent inhibition of human HepG2 cell line. Test compounds present at 10uM.
# Assay type: functional
row,Structure (SMILES),Inhibition [%]
1,CCCCNC(=O)c1[nH]c2c(NC(=O)COc3ccccc3)cccc2c1-c1cccc(NC(=O)C(N)CO)c1 (stereo not drawn),11
2,CC[C@H](C)CNC(=O)c1cccc(-c2ccc(CN3CCC(N4CCCC4)CC3)cc2)n1.O=C(O)C(F)(F)F,41
3,CN1CCc2ccc(NC(=O)Nc3cccc(C(=O)c4ccccc4)c3)cc2C1,11
4,Cc1nc(N)nc(N)c1CCCOc1ccc(Br)cc1,30
5,Cc1ccc(NC(=O)Nc2ccccc2F)cc1-c1ccc(C(=O)Nc2ccncc2)cc1,36
6,COc1ccc2nccc([C@@H](O)CN3CCC(NC(=O)c4ccc(-c5ccc(C#N)cc5)cc4)CC3)c2c1,42
7,Cl.O=C(NC1CCC(N2CCN(c3cccc4[nH]ccc34)CC2)CC1)c1cc2cccnc2[nH]1 (stereo not drawn),9
8,CC[C@H](C)CNC(=O)c1cccc(-c2cccc(CN3CCC(N4CCCC4)CC3)c2)n1.O=C(O)C(F)(F)F,9
9,Cc1cc(C)cc(OCC(O)CN(CCN2CCOCC2)C(=O)Nc2ccc(Br)cc2)c1.O=C(O)C(F)(F)F (stereo not drawn),7
10,O=C(O)C(F)(F)F.Oc1ccc(CCNc2nc(NCc3ccccc3-c3ccc(C(F)(F)F)cc3)nc(NC3CCNCC3)n2)cc1,12
11,CN1CCC(N(Cc2ccc(-c3cnc(NCc4ccccc4)nc3)cc2)S(=O)(=O)c2ccccc2)CC1.O=C(O)C(F)(F)F,48
12,CC(Oc1c(C2CCN(CCCCNC(=O)c3ccc(-c4ccc(C#N)cc4)cc3)CC2)ccc2c1CCCC2)C(N)=O (stereo not drawn),41
13,O=C(O)C(F)(F)F.O=S(=O)(NCCN1CCCC1)c1cccc(-c2cccc(CNCCc3cccs3)c2)c1,30
